In PubChem BioAssay (Tox21):
Where “and” joins values, the source holds several entries; their conditions need not be identical. Identical values can stand only once. Records with an inconclusive call do not appear. A structure can be active in one record and inactive in another. Calls of active or inactive are those of the source. Unless noted, the call rests on the fitted dose curve; in most records, active means well fitted curve in the direction sought with a large enough effect in the repeat runs; inconclusive means weak or mixed curves; inactive means no such curve, though single readings can be large; an effect the other way counts as inactive or inconclusive.

Key:
[1] = qHTS assay to identify small molecule agonists of the hypoxia (HIF-1) signaling pathway - cell viability counter screen (AID 1224844; calls by dose curve; further: nearly all actives have a fitted effect of over 50% in size; further: potency means the concentration at half of the fitted maximal effect)
Outline: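 Tox21 10K compounds were added to HRE-bla ME-180 cells (0.5% dialyzed FBS) and incubated 17 hrs at 37C; ATP-based CellTiter-Glo luminescence then reported cell viability in the same wells.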

[2] = qHTS assay to identify small molecule agonists of H2AX (AID 1224845; active means well fitted activation curve with a large enough effect in the signal ratio in the repeat runs, not every such curve was filed as active; the % refers to the signal ratio; further: potency means the concentration at half of the fitted maximal effect)
Outline: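 Wild-type CHO-K1 cells plated overnight, then exposed 3 hr at 37C to compounds at 15 concentrations (0.76% DMSO). Lysed, then HTRF anti-pH2AX(S139)-cryptate/anti-H2AX-d2 detection after 24 hr at room temperature; emissions 665 and 620 nm.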

[3] = qHTS assay to identify small molecule agonists of the hypoxia (HIF-1) signaling pathway (AID 1224846; active means well fitted activation curve with a large enough effect in the signal ratio in the repeat runs, not every such curve was filed as active; the % refers to the signal ratio; further: potency means the concentration at half of the fitted maximal effect)
Outline: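 Steps: seed ME-180 HRE-bla cells (2,000/well, 0.5% dialyzed FBS); incubate 5 hrs at 37C; pin-transfer compounds or DMSO; incubate 17 hrs; add LiveBLAzer B/G substrate CCF4-AM; measure reporter activation by FRET.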

[4] = qHTS assay to identify small molecule agonists of H2AX - cell viability counter screen (AID 1224847; calls by dose curve; further: nearly all actives have a fitted effect of over 30% in size; further: potency means the concentration at half of the fitted maximal effect; on activity change, negative = cytotoxicity: top concentration of the series differs between compounds)
Outline: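 Cells plated first: CHO-K1, 1000 per well in 10% FBS medium, incubated overnight at 37C. Then 15-point compound titration added (final DMSO 0.76%) for 3 hr. Finally CellTiter-Glo added and luminescence read.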

[5] = A CellTox Green Cytotoxicity Assay to monitor cytotoxicity in HEK293 cells - 0 hour (AID 1224869); further: nearly all actives have a fitted effect of over 50% in size; further: potency means the concentration at half of the fitted maximal effect
Outline: (§1)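 Cytotoxicity was tracked continuously in HEK293 cells by a DNA-binding dye excluded from viable cells. Compounds were transferred in DMSO 5 h after seeding; fluorescence was recorded at intervals up to 40 h.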

[6] = qHTS RealTime-Glo MT Cell Viability Assay in HepG2 cells - 40 hour (AID 1224870); further: nearly all actives have a fitted effect of over 50% in size; further: potency means the concentration at half of the fitted maximal effect
Outline: (§2)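 HepG2 cells mixed with RealTime-Glo MT reagents (NanoLuc plus cell-permeant prosubstrate) were seeded at 600 cells/well, incubated 5 h at 37 C/5% CO2, then pinned with compounds in DMSO; nonlytic luminescence tracked viability during 40 h treatment.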

[7] = A CellTox Green Cytotoxicity Assay to monitor cytotoxicity in HEK293 cells - 40 hour (AID 1224871); further: nearly all actives have a fitted effect of over 45% in size; further: potency means the concentration at half of the fitted maximal effect
Outline: as §1

[8] = qHTS RealTime-Glo MT Cell Viability Assay in HepG2 cells - 8 hour (AID 1224873); further: nearly all actives have a fitted effect of over 55% in size; further: potency means the concentration at half of the fitted maximal effect
Outline: as §2

[9] = A CellTox Green Cytotoxicity Assay to monitor cytotoxicity in HEK293 cells - 24 hour (AID 1224875); further: nearly all actives have a fitted effect of over 45% in size; further: potency means the concentration at half of the fitted maximal effect
Outline: as §1

[10] = A CellTox Green Cytotoxicity Assay to monitor cytotoxicity in HepG2 cells - 16 hour (AID 1224876); further: nearly all actives have a fitted effect of over 45% in size; further: potency means the concentration at half of the fitted maximal effect
Outline: (§3)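 Real-time, homogeneous cytotoxicity readout: dead-cell DNA staining by CellTox Green in HepG2 monolayers, fluorescence measured at timed intervals up to 40 h of continuous compound exposure.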

[11] = qHTS RealTime-Glo MT Cell Viability Assay in HepG2 cells - 32 hour (AID 1224877); further: nearly all actives have a fitted effect of over 55% in size; further: potency means the concentration at half of the fitted maximal effect
Outline: (§4)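 HepG2 suspension premixed with RealTime-Glo reagents is plated at 600 cells per well and left 5 h at 37 C/5% CO2. Compounds in DMSO then go in, and bioluminescence reflecting viable cell number is recorded over 40 h.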

[12] = A CellTox Green Cytotoxicity Assay to monitor cytotoxicity in HepG2 cells - 24 hour (AID 1224878); further: nearly all actives have a fitted effect of over 45% in size; further: potency means the concentration at half of the fitted maximal effect
Outline: as §3

[13] = A CellTox Green Cytotoxicity Assay to monitor cytotoxicity in HepG2 cells - 40 hour (AID 1224879); further: nearly all actives have a fitted effect of over 40% in size
Outline: as §3

[14] = qHTS RealTime-Glo MT Cell Viability Assay in HEK293 cells - 0 hour (AID 1224880)
Outline: (§5)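 Nonlytic bioluminescent viability monitoring. HEK293 at 600 cells/well with reagent; 5 h settle; compound transfer by pintool; plates held at 37 C and read at set time points.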

[15] = qHTS assay to identify small molecule antagonists of the estrogen related receptor (ERR) signaling pathway from Tox21 library (AID 1224848); further: nearly all actives have a fitted effect of over 50% in size; further: potency means the concentration at half of the fitted maximal effect
Outline: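 Cells: ERR line, 2,000/well; 6 h preincubation 37 C/5% CO2. Cpd in DMSO via pin tool; 18 h, 37 C. ONE-Glo, 30 min RT, luminescence.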

[16] = qHTS assay to identify small molecule agonists of the estrogen related receptor (ERR) signaling pathway from Tox21 library (AID 1224849; calls by dose curve; further: nearly all actives have a fitted effect of over 15% in size); conditions: ERR reporter cell line, ONE-Glo luciferase, 18 h
Outline: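 Agonist signal is luciferase luminescence from an ERR reporter cell line treated 18 h at 37 C with DMSO-dissolved compounds, read 30 min after ONE-Glo addition at room temperature.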

[17] = qHTS RealTime-Glo MT Cell Viability Assay in HepG2 cells - 24 hour (AID 1224867); further: nearly all actives have a fitted effect of over 50% in size; further: potency means the concentration at half of the fitted maximal effect
Outline: as §4

[18] = qHTS RealTime-Glo MT Cell Viability Assay in HEK293 cells - 32 hour (AID 1224868); further: nearly all actives have a fitted effect of over 50% in size; further: potency means the concentration at half of the fitted maximal effect; on activity change, negative = cytotoxic: top concentration of the series differs between compounds
Outline: (§6)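 Reads taken at 0, 8, 16, 24, 32 and 40 h from the same wells. HEK293 cells (600/well) carried RealTime-Glo reagents from seeding, with compound added after a 5 h settle at 37 C.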

[19] = qHTS RealTime-Glo MT Cell Viability Assay in HEK293 cells - 16 hour (AID 1224872); further: nearly all actives have a fitted effect of over 50% in size; further: potency means the concentration at half of the fitted maximal effect; on activity change, negative = cytotoxicity: top concentration of the series differs between compounds
Outline: as §6

[20] = qHTS RealTime-Glo MT Cell Viability Assay in HEK293 cells - 40 hour (AID 1224874); conditions: RealTime-Glo luminescence; max response: stronger effect = lower value; further: nearly all actives have a fitted effect of over 50% in size; further: potency means the concentration at half of the fitted maximal effect
Outline: as §5
On the % scale 0 is the no-effect control and ±100 the full control effect.

S=C([S-])NCCNC(=S)[S-].S=C([S-])NCCNC(=S)[S-].[Mn+2].[Zn+2]
inactive: Potency [1] | Potency [2] | Potency [3] | Potency [4] | Potency [5] | Potency [6] | Potency [7] | Potency [8] | Potency [9] | Potency [10] | Potency [11] | Potency [12] | Potency [13] | Potency [14]

CCCCCCCCCCCCCC[N+](C)(C)Cc1ccccc1
active: Potency [4] 25.7 µM and 49.2 µM | Potency [15] 9.84 µM and 10.6 µM and 11.2 mM | Potency [17] 44.3 µM and 10.7 µM and 17.8 mM | Potency [18] 3.52 µM and 3.01 µM and 2.82 mM | Potency [6] 22.2 µM and 9.52 µM and 15.8 mM | Potency [7] 24.9 µM and 19 µM and 15.8 mM | Potency [19] 19.8 µM and 9.52 µM and 12.6 mM | Potency [8] 55.8 µM and 21.3 µM | Potency [20] 3.14 µM and 3.01 µM and 1.58 mM | Potency [9] 39.5 µM and 21.3 µM and 17.8 mM | Potency [10] 49.7 µM and 23.9 µM and 17.8 mM | Potency [11] 24.9 µM and 13.4 µM | Potency [12] 39.5 µM and 16.9 µM and 17.8 mM
inactive: Potency [2] | activity change, positive = activation ([16]; at 42.5 µM (top of the series)) -57.9% | activity change, positive = activation ([16]; at 92.4 µM (top of the series)) -69.7% | activity change, positive = activation ([16]; at 46.2 mM (top of the series)) -75.1% | Potency [5] | Potency [14]
inactive and 17.8 mM (active): Potency [1]

CC(=O)CC(=O)Nc1ccc(S(=O)(=O)O)cc1
inactive: Potency [1] | Potency [2] | Potency [3] | Potency [18] | Potency [5] | Potency [6] | Potency [7] | Potency [19] | Potency [8] | max response [20] 0.915% | Potency [10] | Potency [11] | Potency [12] | Potency [14]

C=CC(C)(CCC=C(C)C)OC=O (stereo unspecified)
inactive: Potency [1] | Potency [3] | Potency [4] | Potency [15] | activity change, positive = activation ([16]; at 92.4 µM (top of the series)) 1.64% | Potency [17] | Potency [18] | Potency [5] | Potency [6] | Potency [7] | Potency [19] | Potency [8] | max response [20] 5.29% | Potency [9] | Potency [10] | Potency [11] | Potency [12] | Potency [13] | Potency [14]

O=S(=O)(O)c1ccccc1/C=C/c1ccc(-c2ccc(/C=C/c3ccccc3S(=O)(=O)O)cc2)cc1
inactive: Potency [1] | Potency [4] | Potency [15] | activity change, positive = activation ([16]; at 92.4 µM (top of the series)) 4.34% | Potency [17] | Potency [18] | Potency [5] | Potency [6] | Potency [7] | Potency [19] | max response [20] 3.02% | Potency [9] | Potency [10] | Potency [11] | Potency [12] | Potency [13] | Potency [14]
active: Potency [3] 39.4 µM

OC1CCC(C2CCCCC2)CC1 (stereo unspecified)
inactive: Potency [1] | Potency [2] | Potency [3] | Potency [15] | activity change, positive = activation ([16]; at 92.4 µM (top of the series)) -1.53% | Potency [18] | Potency [5] | Potency [6] | Potency [7] | Potency [19] | Potency [8] | max response [20] -6.69% | Potency [9] | Potency [11] | Potency [14]
active: Potency [12] 43.6 µM

Cc1c(C)c2c(c(C)c1OC(=O)c1cccnc1)CC[C@@](C)(CCC[C@H](C)CCC[C@H](C)CCCC(C)C)O2
inactive: Potency [1] | Potency [3] | Potency [4] | Potency [15] | activity change, positive = activation ([16]; at 42.5 µM (top of the series)) 3.86% | Potency [17] | Potency [18] | Potency [5] | Potency [6] | Potency [7] | Potency [19] | Potency [8] | max response [20] -1.07% | Potency [10] | Potency [11] | Potency [12] | Potency [13] | Potency [14]

CC(=O)c1ccc(C(C)=O)cc1
inactive: Potency [1] | Potency [3] | Potency [4] | Potency [15] | activity change, positive = activation ([16]; at 92.4 µM (top of the series)) -2.27% | Potency [17] | Potency [18] | Potency [5] | Potency [6] | Potency [7] | Potency [19] | max response [20] -3.34% | Potency [9] | Potency [10] | Potency [11] | Potency [12] | Potency [13] | Potency [14]

C[Si](Cl)(c1ccccc1)c1ccccc1
inactive: Potency [1] | Potency [2] | Potency [3] | activity change, positive = activation ([16]; at 92.4 µM (top of the series)) -19% | Potency [17] | Potency [5] | Potency [6] | Potency [8] | Potency [9] | Potency [11] | Potency [12] | Potency [13] | Potency [14]

CCCCCC(C)OC(=O)COc1ccc(Cl)c2cccnc12 (stereo unspecified)
inactive: Potency [1] | Potency [2] | Potency [3] | Potency [17] | Potency [18] | Potency [5] | Potency [6] | Potency [8] | max response [20] -19.2% | Potency [10] | Potency [11] | Potency [14]

Cc1cc(-n2nc3ccc(Cl)cc3n2)c(O)c(C(C)(C)C)c1
inactive: Potency [1] | Potency [2] | Potency [4] | Potency [15] | activity change, positive = activation ([16]; at 42.5 µM (top of the series)) 2.34% | Potency [17] | Potency [18] | Potency [5] | Potency [7] | Potency [19] | Potency [8] | max response [20] -5.47% | Potency [9] | Potency [10] | Potency [11] | Potency [12] | Potency [13] | Potency [14]

CCN1C(=O)c2ccccc2C1Nc1ccc(OCCN2CCCCC2)cc1 (stereo unspecified)
inactive: Potency [1] | Potency [2] | Potency [3] | Potency [4] | Potency [5] | Potency [7] | Potency [9] | Potency [11] | Potency [12] | Potency [13] | Potency [14]
active: Potency [18] 5.35 µM | Potency [19] 4.77 µM | Potency [20] 4.77 µM

O=C(O)CN(CCN(CC(=O)O)CC(=O)O)CC(=O)O
active: Potency [2] 4.52 µM | Potency [5] 1.96 µM | Potency [10] 1.74 µM | Potency [12] 1.74 µM
inactive: activity change, negative = cytotoxicity [1] -5.67% [at 2.72 µM] | activity change, negative = cytotoxicity [4] -5.08% [at 5.43 µM] | activity change, negative = cytotoxic [18] 9.19% [at 2.72 µM] | activity change, negative = cytotoxic [6] 12.4% [at 2.72 µM] | activity change, negative = cytotoxicity [19] 0.0628% [at 2.72 µM] | max response [20] 7.27% | activity change, negative = cytotoxic [11] 4.09% [at 2.72 µM] | activity change, negative = cytotoxicity [14] 0.0989% [at 2.72 µM]
